Measurements taken from PubChem BioAssay (EPA / NIEHS).
Activity calls are given as the source filed them. How the source made its calls: active means hit-call score of the fitted dose curve at least 0.9, where 1 is the maximum; inactive means score below 0.9.

Test system: not listed separately
Assay: ATG_NRF2_ARE_CIS: Attagene CIS-FACTORIAL HepG2 Assay for human Nuclear Factor Erythroid 2 Related Factor 2 (NFR2) response to Antioxidant Response Elements (ARE) (AID 2282992);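 on AC50: reporter mRNA level measured by RT-PCR and capillary electrophoresis fluorescence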
Details: HepG2 Attagene ARE/NRF2 reporter, transcription factor activity; actives raise or lower the signal
Method in brief: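 Transient MRTU transfection of HepG2; 24 h compound exposure; TriZol RNA, RT with oligo(dT), PCR, 6-FAM primer extension, HpaI cut, CE. Bidirectional fit vs DMSO.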

outcome, inactive:
CC1(C)C(=O)N(Cl)C(=O)N1Br
Cc1cc(C)nc(NS(=O)(=O)c2ccc(N)cc2)n1
Cc1cc(=O)oc2cc(N(C)C)ccc12
IC(I)I
CC1(C)O[C@@H]2C[C@H]3[C@@H]4CCC5=CC(=O)C=C[C@]5(C)[C@@]4(F)[C@@H](O)C[C@]3(C)[C@]2(C(=O)CO)O1
O=C(Nc1ccc([N+](=O)[O-])cc1)Nc1ccc([N+](=O)[O-])cc1 (tested in a mixture with another compound)
Cc1ccc(S(=O)(=O)Oc2ccc(N=Nc3ccc(-c4ccc(N=Nc5c(O)ccc6cc(S(=O)(=O)O)cc(S(=O)(=O)O)c56)c(C)c4)cc3C)cc2)cc1
CCOC(=O)c1ccc(N)cc1

AC50, active:
CSc1c(Cl)c(Cl)c(Cl)c(Cl)c1Cl 48.4 µM
C=C1CC[C@H](O)C/C1=C/C=C1\CCC[C@]2(C)[C@@H]([C@H](C)/C=C/[C@H](C)C(C)C)CC[C@@H]12 27 µM
CCCCCCCCCCCCN1CCCCCC1=O 10.9 µM
CC1(C)C2=CCCC(C)(C)[C@]23CC[C@H]1C3 100 µM
CCCCCCC(C)Nc1ccc(Nc2ccccc2)cc1 (stereo unspecified) 24.1 µM
CC(C=O)Cc1ccc(C(C)(C)C)cc1 (stereo unspecified) 26.4 µM

Test system: not listed separately
Assay: ATG_Oct_MLP_CIS: Attagene CIS-FACTORIAL HepG2 Assay for human Octamer-Binding Transcription Factor (Oct) (AID 2282993)
Details: HepG2 Attagene cis-factorial Oct reporter, mRNA; actives raise or lower the signal
Method in brief: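 HepG2 cells transiently transfected with cis-promoter-driven multiplexed reporter transcription units, dosed for 24 h. Reporter mRNA quantified by RT-PCR, fluorescent labelling, HpaI digestion and capillary electrophoresis; bidirectional fits versus DMSO baseline.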

outcome, inactive:
C=CC(C)C#N (stereo unspecified)
CCCCC(CC)COC(=O)c1ccc(O)cc1 (stereo unspecified)
CCOC(=O)[C@@H](C)Oc1ccc(Oc2nc3ccc(Cl)cc3o2)cc1
COc1cc(Cl)c(OC)cc1N
CN(C)CCOc1ccc(/C(=C(/CCCl)c2ccccc2)c2ccccc2)cc1
CCOC(=O)CC(C)O (stereo unspecified)
COC(=O)c1ccc(OC)cc1
CCC(Cl)C(Cl)C(Cl)CC(Cl)C(Cl)C(C)Cl (stereo unspecified)
COC(C)(C)CC(C)=O
CC(=O)O[C@H]1C[C@@H]2CC[C@@]1(C)C2(C)C
CC(=O)O[C@@H]1C[C@@H]2CC[C@@]1(C)C2(C)C
CCCCCCC(O)CCCCCCCCCCC(=O)O (stereo unspecified)
CC1C2CC(CC2C2CCCC(O)C2)C1(C)C (stereo unspecified)
CCCCCCCCCCCC(=O)OC[C@@H](O)[C@H]1OC[C@H](O)[C@H]1O
CCc1cc(C(C)(C)C)c(O)c(C(C)(C)C)c1
C=CC(C)(O)CCC=C(C)C (stereo unspecified)
CCC1(c2ccccc2)C(=O)NCNC1=O
CC1(C)C(=O)N(Cl)C(=O)N1Br
Cc1cc(C)nc(NS(=O)(=O)c2ccc(N)cc2)n1
IC(I)I
O=C(Nc1ccc([N+](=O)[O-])cc1)Nc1ccc([N+](=O)[O-])cc1 (tested in a mixture with another compound)
CCCCCCCCCCCCN1CCCCCC1=O
CC1(C)C2=CCCC(C)(C)[C@]23CC[C@H]1C3
CCCCCCC(C)Nc1ccc(Nc2ccccc2)cc1 (stereo unspecified)
CCOC(=O)c1ccc(N)cc1

AC50, active:
CC(C)(C)OC(=O)c1ccc(O)cc1 100 µM
O=[N+]([O-])c1ccc(O)cc1C(F)(F)F 55.2 µM
O=C(Nc1ccc2c(c1)Cc1ccccc1-2)C(F)(F)F 24.5 µM
Cc1cc(=O)oc2cc(N(C)C)ccc12 57.4 µM
CSc1c(Cl)c(Cl)c(Cl)c(Cl)c1Cl 139 µM

Target: Cellular tumor antigen p53 (Homo sapiens) (UniProt P04637)
Assay: ATG_p53_CIS: Attagene CIS-FACTORIAL HepG2 Assay for human p53 Transcription Factor (AID 2282994)
Details: HepG2 p53 cis-element reporter, Attagene mRNA; actives raise or lower the signal
Method in brief: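 HepG2, transient MRTU transfection (cis promoter elements, endogenous TFs); 24 h dosing; RNA isolation, RT-PCR, 6-FAM primer extension, HpaI digest, CE fluorescence; bidirectional fit vs DMSO.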

Cellular tumor antigen p53 (Homo sapiens), sequence (P04637 whole entry, looked up): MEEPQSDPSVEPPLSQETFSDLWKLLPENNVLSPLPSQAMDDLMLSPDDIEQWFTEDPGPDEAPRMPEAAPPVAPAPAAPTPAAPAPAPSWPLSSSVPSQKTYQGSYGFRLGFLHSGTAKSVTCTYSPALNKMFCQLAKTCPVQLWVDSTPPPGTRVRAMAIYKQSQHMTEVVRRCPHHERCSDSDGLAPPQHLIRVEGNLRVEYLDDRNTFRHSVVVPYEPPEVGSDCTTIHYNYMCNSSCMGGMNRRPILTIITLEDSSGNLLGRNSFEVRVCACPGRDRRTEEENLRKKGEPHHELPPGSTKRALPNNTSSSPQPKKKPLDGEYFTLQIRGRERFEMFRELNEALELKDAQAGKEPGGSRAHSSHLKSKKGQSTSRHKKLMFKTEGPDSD

outcome, inactive:
C=CC(C)C#N (stereo unspecified)
CCCCC(CC)COC(=O)c1ccc(O)cc1 (stereo unspecified)
CCOC(=O)[C@@H](C)Oc1ccc(Oc2nc3ccc(Cl)cc3o2)cc1
CN(C)CCOc1ccc(/C(=C(/CCCl)c2ccccc2)c2ccccc2)cc1
O=[N+]([O-])c1ccc(O)cc1C(F)(F)F
CCOC(=O)CC(C)O (stereo unspecified)
COC(=O)c1ccc(OC)cc1
CCC(Cl)C(Cl)C(Cl)CC(Cl)C(Cl)C(C)Cl (stereo unspecified)
COC(C)(C)CC(C)=O
CC(=O)O[C@H]1C[C@@H]2CC[C@@]1(C)C2(C)C
O=C(Nc1ccc2c(c1)Cc1ccccc1-2)C(F)(F)F
CC(=O)O[C@@H]1C[C@@H]2CC[C@@]1(C)C2(C)C
NCC1CCCC(CN)C1 (stereo unspecified)
CCCCCCCCSCCO
CC1C2CC(CC2C2CCCC(O)C2)C1(C)C (stereo unspecified)
CCCCCCCCCCCC(=O)OC[C@@H](O)[C@H]1OC[C@H](O)[C@H]1O
CCc1cc(C(C)(C)C)c(O)c(C(C)(C)C)c1
CCOC(=O)CN
CCC1(c2ccccc2)C(=O)NCNC1=O
CCc1cc(Cc2cc(CC)cc(C(C)(C)C)c2O)c(O)c(C(C)(C)C)c1
Cc1cc(C)nc(NS(=O)(=O)c2ccc(N)cc2)n1
Cc1cc(=O)oc2cc(N(C)C)ccc12
CSc1c(Cl)c(Cl)c(Cl)c(Cl)c1Cl
C=C1CC[C@H](O)C/C1=C/C=C1\CCC[C@]2(C)[C@@H]([C@H](C)/C=C/[C@H](C)C(C)C)CC[C@@H]12
IC(I)I
CC1(C)O[C@@H]2C[C@H]3[C@@H]4CCC5=CC(=O)C=C[C@]5(C)[C@@]4(F)[C@@H](O)C[C@]3(C)[C@]2(C(=O)CO)O1
O=C(Nc1ccc([N+](=O)[O-])cc1)Nc1ccc([N+](=O)[O-])cc1 (tested in a mixture with another compound)
Cc1ccc(S(=O)(=O)Oc2ccc(N=Nc3ccc(-c4ccc(N=Nc5c(O)ccc6cc(S(=O)(=O)O)cc(S(=O)(=O)O)c56)c(C)c4)cc3C)cc2)cc1
CCCCCCCCCCCCN1CCCCCC1=O
CC1(C)C2=CCCC(C)(C)[C@]23CC[C@H]1C3
CCOC(=O)c1ccc(N)cc1
CC(C=O)Cc1ccc(C(C)(C)C)cc1 (stereo unspecified)
